In PubChem BioAssay (EPA / NIEHS):
Results filed as inconclusive are left out. Activity calls are given as the source filed them. How the source made its calls, unless noted: active means hit-call score of the fitted dose curve at least 0.9, where 1 is the maximum; inactive means score below 0.9.

What was measured:
[1] = ATG_TCF_b_cat_CIS: Attagene CIS-FACTORIAL HepG2 Assay for human T-Cell-Factor with beta-catenin (TCF/b-cat) (AID 2282965); conditions: HepG2 TCF/beta-catenin cis-reporter transcription, actives raise or lower the signal
How it was run: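 HepG2, transient MRTU transfection, cis-element-driven reporters (endogenous TFs). 24 h compound exposure. Readout: reporter mRNA by RT-PCR + 6-FAM primer extension, HpaI digest, capillary electrophoresis. Gain/loss fit vs DMSO baseline.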

[2] = ATG_TAL_CIS: Attagene CIS-FACTORIAL HepG2 Assay for human TAL Basal Promoter (AID 2282966); conditions: HepG2 Attagene cis-factorial TAL promoter reporter; actives raise or lower the signal;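 further: background control endpoint measuring basal TAL promoter reporter mRNA not a specific factor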
How it was run: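 HepG2, transient MRTU transfection, 24 h compound exposure; RNA → oligo(dT) RT → PCR → 6-FAM primer extension → HpaI digest → CE fluorescence. Bidirectional curve fit vs DMSO. Background-control readout.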

[3] = ATG_TGFb_CIS: Attagene CIS-FACTORIAL HepG2 Assay for human Transforming Growth Factor (TGF) (AID 2282967); conditions: HepG2 Attagene CIS TGFb reporter, mRNA transcription; actives raise or lower the signal
How it was run: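 Cells were dosed for 24 hours, after which total RNA was reverse-transcribed and reporter sequences amplified, labeled and sized by capillary electrophoresis. Activity was fitted in both directions against DMSO.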

[4] = biological target: X-box-binding protein 1 (Homo sapiens) (UniProt P17861); assay: ATG_Xbp1_CIS: Attagene CIS-FACTORIAL HepG2 Assay for human X-box Binding Protein 1 (XBP1) (AID 2282972); conditions: HepG2 XBP1 cis-element reporter, Attagene multiplex; actives raise or lower the signal
How it was run: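 Human hepatoma HepG2, cis-element reporter system, 24 h treatment; mRNA quantified by RT-PCR/CE fluorescence; fit relative to DMSO.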

[5] = biological target: Estrogen receptor (Homo sapiens) (UniProt P03372); assay: ATG_ERa_TRANS: Attagene TRANS-FACTORIAL HepG2 Assay for human Estrogen Receptor alpha (ERa) (AID 2282970; active means hit-call score of the fitted dose curve at least 0.9, where 1 is the maximum); conditions: HepG2 Attagene TRANS ERa GAL4 reporter, mRNA
How it was run: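 Reporter mRNA induction after 24 hours, detected by fluorescent RT-PCR and capillary electrophoresis, gives the read-out. Cells are HepG2 transiently transfected with GAL4-UAS reporter transcription units responding to chimeric NR-Gal4. Activity is taken as gain of signal over DMSO baseline.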

[6] = biological target: Androgen receptor (Homo sapiens) (UniProt P10275); assay: ATG_AR_TRANS: Attagene TRANS-FACTORIAL HepG2 Assay for human Androgen Receptor (AR) (AID 2282973; active means hit-call score of the fitted dose curve at least 0.9, where 1 is the maximum); conditions: HepG2 Attagene TRANS-FACTORIAL AR reporter transcription
How it was run: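 Readout is reporter transcript abundance, quantified by fluorescent RT-PCR products separated on capillary electrophoresis. Human HepG2 liver cells carried transiently transfected NR-Gal4 chimera plus GAL4-UAS reporter constructs and were dosed for 24 h; activity scored upward versus DMSO.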

[7] = ATG_VDRE_CIS: Attagene CIS-FACTORIAL HepG2 Assay for human Vitamin D Receptor Element (VDRE) (AID 2282968); conditions: HepG2 VDRE cis-reporter transcription, actives raise or lower the signal
How it was run: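 Transient MRTU transfection of HepG2, 24 h compound exposure. Readout: reporter transcripts via RT-PCR and capillary electrophoresis, fluorescence. Bidirectional fit vs DMSO.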

[8] = ATG_M_19_TRANS: Attagene TRANS-FACTORIAL HepG2 Assay for M19 Transcription Factor (Internal Marker) (AID 2282974; active means hit-call score of the fitted dose curve at least 0.9, where 1 is the maximum); conditions: HepG2 Attagene TRANS-FACTORIAL M19 internal marker reporter
How it was run: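 Using RT-PCR and capillary electrophoresis, reporter mRNA from transiently transfected human HepG2 cells was quantified following 24 h exposure; activity was fitted in the positive direction against DMSO.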

[9] = biological target: Nuclear receptor subfamily 1 group I member 3 (Homo sapiens) (UniProt Q14994); assay: ATG_CAR_TRANS: Attagene TRANS-FACTORIAL HepG2 Assay for human Constitutive Androstane Receptor (CAR) (AID 2282969; active means hit-call score of the fitted dose curve at least 0.9, where 1 is the maximum;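 further: activators raise reporter mRNA above DMSO so AC50 marks induction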); conditions: HepG2 Attagene TRANS-FACTORIAL CAR reporter
How it was run: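 Transiently transfected HepG2, multiplex TRANS reporters (CAR-Gal4 chimera driving GAL4-UAS reporter). 24 h dosing. Readout: reporter transcript by RT-PCR + capillary electrophoresis, fluorescence intensity; positive direction vs DMSO.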

[10] = biological target: Steroid hormone receptor ERR1 (Homo sapiens) (UniProt P11474); assay: ATG_ERRa_TRANS: Attagene TRANS-FACTORIAL HepG2 Assay for human Estrogen-Related Receptor alpha (ERRa) (AID 2282971; active means hit-call score of the fitted dose curve at least 0.9, where 1 is the maximum); conditions: HepG2 Attagene TRANS reporter, ERRa transactivation
How it was run: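 Transfected HepG2, 24 h dosing, ERRa-Gal4 chimera driving GAL4-UAS reporter. Readout: reporter mRNA via RT-PCR plus capillary electrophoresis (fluorescence). Positive direction vs DMSO control.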

Measured: AC50

Sequence of Nuclear receptor subfamily 1 group I member 3 (Homo sapiens) (Q14994 whole entry, looked up, the tested form may be a part): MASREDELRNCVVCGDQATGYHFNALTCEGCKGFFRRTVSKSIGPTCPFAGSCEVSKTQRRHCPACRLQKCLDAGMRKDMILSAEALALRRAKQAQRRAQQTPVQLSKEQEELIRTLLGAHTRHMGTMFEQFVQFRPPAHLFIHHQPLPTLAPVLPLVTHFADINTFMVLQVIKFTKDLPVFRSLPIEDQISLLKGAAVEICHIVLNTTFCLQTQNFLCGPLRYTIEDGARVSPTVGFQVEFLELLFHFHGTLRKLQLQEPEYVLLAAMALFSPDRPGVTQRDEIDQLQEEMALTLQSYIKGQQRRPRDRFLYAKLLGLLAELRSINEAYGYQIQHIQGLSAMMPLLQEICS
Sequence of Estrogen receptor (Homo sapiens) (P03372 whole entry, looked up, the tested form may be a part): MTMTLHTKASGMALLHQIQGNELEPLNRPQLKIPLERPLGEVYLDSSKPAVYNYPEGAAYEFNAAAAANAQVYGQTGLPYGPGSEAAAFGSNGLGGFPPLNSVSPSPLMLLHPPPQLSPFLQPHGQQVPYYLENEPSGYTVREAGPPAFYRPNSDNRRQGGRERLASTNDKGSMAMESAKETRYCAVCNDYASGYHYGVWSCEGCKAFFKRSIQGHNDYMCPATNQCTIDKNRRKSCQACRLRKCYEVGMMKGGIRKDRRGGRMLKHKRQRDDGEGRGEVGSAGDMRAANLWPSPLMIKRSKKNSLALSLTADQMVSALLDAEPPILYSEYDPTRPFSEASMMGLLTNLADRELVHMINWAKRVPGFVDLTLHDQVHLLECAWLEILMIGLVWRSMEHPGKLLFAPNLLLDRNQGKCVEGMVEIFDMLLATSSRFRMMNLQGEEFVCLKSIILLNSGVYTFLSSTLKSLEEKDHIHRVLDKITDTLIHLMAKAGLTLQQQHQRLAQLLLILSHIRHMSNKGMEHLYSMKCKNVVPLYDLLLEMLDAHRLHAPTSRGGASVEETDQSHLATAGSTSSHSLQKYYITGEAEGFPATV
Sequence of X-box-binding protein 1 (Homo sapiens) (P17861 whole entry, looked up): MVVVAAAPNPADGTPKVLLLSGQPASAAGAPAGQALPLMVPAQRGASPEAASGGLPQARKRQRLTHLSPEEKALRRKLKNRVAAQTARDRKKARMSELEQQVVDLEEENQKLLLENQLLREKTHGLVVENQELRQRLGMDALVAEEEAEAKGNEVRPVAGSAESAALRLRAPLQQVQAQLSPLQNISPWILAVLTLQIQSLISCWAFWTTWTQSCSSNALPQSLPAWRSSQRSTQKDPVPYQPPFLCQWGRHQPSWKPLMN
Sequence of Androgen receptor (Homo sapiens) (P10275 whole entry, looked up, the tested form may be a part): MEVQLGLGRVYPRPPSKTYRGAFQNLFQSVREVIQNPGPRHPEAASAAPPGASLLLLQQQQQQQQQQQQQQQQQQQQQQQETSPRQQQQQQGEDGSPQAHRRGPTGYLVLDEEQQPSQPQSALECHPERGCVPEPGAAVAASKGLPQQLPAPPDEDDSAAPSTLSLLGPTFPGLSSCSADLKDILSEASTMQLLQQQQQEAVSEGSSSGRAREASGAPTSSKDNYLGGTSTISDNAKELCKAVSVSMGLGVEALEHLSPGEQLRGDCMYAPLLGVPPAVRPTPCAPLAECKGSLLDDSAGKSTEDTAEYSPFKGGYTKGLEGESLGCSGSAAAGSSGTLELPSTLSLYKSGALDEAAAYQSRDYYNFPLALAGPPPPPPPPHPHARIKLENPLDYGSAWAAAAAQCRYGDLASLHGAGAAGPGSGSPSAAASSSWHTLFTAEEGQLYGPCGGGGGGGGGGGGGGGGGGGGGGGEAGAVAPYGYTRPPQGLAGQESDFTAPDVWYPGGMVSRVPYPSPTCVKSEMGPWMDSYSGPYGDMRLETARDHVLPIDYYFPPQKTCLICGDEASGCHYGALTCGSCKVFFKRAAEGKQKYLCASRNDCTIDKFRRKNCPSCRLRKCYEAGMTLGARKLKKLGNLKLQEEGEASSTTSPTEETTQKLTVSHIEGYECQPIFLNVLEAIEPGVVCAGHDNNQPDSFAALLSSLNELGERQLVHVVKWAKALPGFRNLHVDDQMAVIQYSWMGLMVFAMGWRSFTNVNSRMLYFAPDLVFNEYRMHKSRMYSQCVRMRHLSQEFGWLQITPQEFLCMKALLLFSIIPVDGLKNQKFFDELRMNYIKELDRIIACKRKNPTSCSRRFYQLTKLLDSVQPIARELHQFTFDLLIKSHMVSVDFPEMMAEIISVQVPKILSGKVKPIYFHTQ
Sequence of Steroid hormone receptor ERR1 (Homo sapiens) (P11474 whole entry, looked up, the tested form may be a part): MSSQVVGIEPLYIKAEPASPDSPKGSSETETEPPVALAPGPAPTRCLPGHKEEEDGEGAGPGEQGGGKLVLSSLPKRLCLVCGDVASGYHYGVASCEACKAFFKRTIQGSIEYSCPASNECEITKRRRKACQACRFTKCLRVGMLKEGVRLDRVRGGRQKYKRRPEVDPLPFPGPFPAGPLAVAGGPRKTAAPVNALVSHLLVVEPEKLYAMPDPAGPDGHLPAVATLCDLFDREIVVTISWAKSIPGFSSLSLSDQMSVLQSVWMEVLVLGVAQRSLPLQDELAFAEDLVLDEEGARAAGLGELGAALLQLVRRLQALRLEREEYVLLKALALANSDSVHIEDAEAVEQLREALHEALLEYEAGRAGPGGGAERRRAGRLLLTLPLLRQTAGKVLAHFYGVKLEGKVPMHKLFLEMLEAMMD

CC(C)(C)c1ccc(O)cc1
active: [1] 148 µM | [4] 171 µM
inactive: [2] | [3]

O=P(OCC(Br)CBr)(OCC(Br)CBr)OCC(Br)CBr (stereo not given)
inactive: [1] | [2] | [3] | [5] | [6]
active: [4] 8.88 µM

CCN(CC)c1ccccc1
not listed: [9] | [10]
inactive: all other assays above

CCOS(=O)(=O)OCC
inactive: [1] | [2] | [3] | [7] | [4]

Nc1ccc(Cl)cc1
inactive: [1] | [2] | [3] | [5] | [4] | [8]

N#Cc1c(-c2ccc(Cl)cc2)[nH]c(C(F)(F)F)c1Br
active: [7] 0.605 µM
not listed: [9] | [10]
inactive: all other assays above

CC1=C(C(=O)Nc2ccccc2)S(=O)(=O)CCO1
active: [7] 9.33 µM
inactive: [1] | [2] | [3] | [4]

O=C(O)C1C(C(=O)O)C2(Cl)C(Cl)=C(Cl)C1(Cl)C2(Cl)Cl (stereo not given)
inactive: [1] | [2] | [3] | [5] | [4]

COP(=O)(O)OC
not listed: [7] | [10]
inactive: all other assays above

OCC(F)(F)OC(F)(F)C(F)(F)OC(F)(F)CO
active: [5] 9.78 µM
not listed: [8] | [9] | [10]
inactive: all other assays above

Cc1ccc(O)cc1C
active: [5] 72.4 µM
inactive: [1] | [2] | [3] | [4] | [8]

Oc1ccccc1Br
inactive: [1] | [2] | [3] | [7] | [4]

COP(=O)(CCC(=O)NCO)OC
not listed: [5] | [8] | [9]
inactive: all other assays above

c1ccc2c(c1)Nc1ccccc1S2
active: [5] 11.7 µM
not listed: [6] | [7]
inactive: all other assays above

CCCCN(CCCC)N=O
inactive: [1] | [2] | [3] | [5] | [4]

COC(N)=O
inactive: [1] | [2] | [3] | [7] | [4] | [8]

CCCCc1ccccc1
not listed: [6] | [9] | [10]
inactive: all other assays above

Cc1cccc(N)c1
inactive: [1] | [2] | [3] | [7] | [4]

O=[N+]([O-])c1ccccc1
inactive: [1] | [2] | [3] | [4]
active: [5] 19.8 µM

NNC(N)=S
inactive: [1] | [2] | [3] | [7] | [4] | [8]

CN(C)C(=O)Cl
inactive: [1] | [2] | [3] | [7] | [10] | [4]

CC(C)(C)OOC(C)(C)C
inactive: [1] | [2] | [3] | [4] | [8]

O=S1(=O)OCC2C(CO1)C1(Cl)C(Cl)=C(Cl)C2(Cl)C1(Cl)Cl (stereo not given)
active: [1] 11.6 µM | [4] 167 µM
inactive: [2] | [3] | [9] | [5]

CC(Cl)CN(C)C (stereo not given)
not listed: [6] | [9] | [10]
inactive: all other assays above

O=C(O)CF
inactive: [1] | [2] | [3] | [7] | [4] | [8]

Cc1ccc(C(=O)Cl)cc1
not listed: [5] | [6] | [9]
inactive: all other assays above

CCCCc1ccc(O)cc1
active: [5] 4.66 µM
not listed: [6] | [7] | [10]
inactive: all other assays above

Cn1[nH]nnc1=S
inactive: [1] | [2] | [3] | [7] | [4] | [8]

c1cc2c3c(cccc3c1)CC2
not listed: [6] | [7] | [10]
inactive: all other assays above

C=C(C)C(=O)OCC1CO1 (stereo not given)
inactive: [1] | [2] | [3] | [7] | [4]

CCC1(c2ccccc2)C(=O)N=C(O)NC1=O (stereo not given)
inactive: [1] | [2] | [3] | [7] | [4]

Nc1ccc([N+](=O)[O-])cc1Cl
not listed: [9] | [10]
inactive: all other assays above

OCC1CO1 (stereo not given)
not listed: [6] | [9] | [10]
inactive: all other assays above

C=CC(=O)OCC(F)(F)C(F)F
inactive: [2] | [3] | [10] | [4] | [6]
active: [1] 89.3 µM | [7] 90.3 µM

O=C(O)C(Cl)Cl
inactive: [1] | [2] | [3] | [4]
